Measured values: article PMC10726135, “HNF4α isoforms regulate the circadian balance between carbohydrate and lipid metabolism in the liver”
In all, about 18,000 sequences were measured (“log2 normalized intensity”: median about 0.39, highest 2% from about 6.6 on). This is one part of a sample in which the highest values are shown more often than they occur.

These sequences were tested against T1, HNF4alpha2 (COS-7 nuclear extract) (Homo sapiens, UniProt P41235 1-474) (assay: protein-binding microarray; COS-7 nuclear extract on double-stranded Agilent 4x180k PBM; binding buffer, salt, pH and temperature not given in the material; high values mean tight binding). Conditions: chain copies: 2; label: 3' end of strand 1 on the slide; dsDNA, one strand shown.
T1 sequence: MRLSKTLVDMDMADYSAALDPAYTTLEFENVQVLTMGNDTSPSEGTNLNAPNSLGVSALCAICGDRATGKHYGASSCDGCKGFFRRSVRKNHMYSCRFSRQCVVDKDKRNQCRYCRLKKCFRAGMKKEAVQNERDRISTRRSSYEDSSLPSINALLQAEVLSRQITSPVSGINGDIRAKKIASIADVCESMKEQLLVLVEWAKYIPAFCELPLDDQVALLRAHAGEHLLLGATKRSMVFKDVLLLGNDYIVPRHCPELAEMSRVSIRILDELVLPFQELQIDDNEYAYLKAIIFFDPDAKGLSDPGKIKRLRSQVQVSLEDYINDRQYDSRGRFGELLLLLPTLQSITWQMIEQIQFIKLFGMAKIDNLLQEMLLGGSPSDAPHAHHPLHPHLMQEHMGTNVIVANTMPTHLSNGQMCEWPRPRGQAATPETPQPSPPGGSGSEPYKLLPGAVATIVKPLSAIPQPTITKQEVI
How it was run: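 COS-7 cells were transiently transfected by CaPO4 with an expression vector for a human HNF4α isoform, and nuclear extracts were prepared from them. The extracts were applied to a custom Agilent SurePrint G3 4x180k array of double-stranded ~60-nt oligonucleotides, with ~44,000 test sequences spotted in quadruplicate. An Agilent G2565CA scanner imaged bound HNF4α at 2-µm resolution. Binding signal is the background-corrected, normalized gProcessedSignal from Agilent software.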

Sequence	binding signal
ACTTTGGACCTTTGTGTGTGTGTGTGTGTGGCCTAGGGAGATTAGAGTATCGGTCGA	3.6 log2 normalized intensity
TTGTTCAATAAGCAATACATTGAACTTTGAGCCTAGGGAGATTAGAGTATCGGTCGA	7.41 log2 normalized intensity
CCTTTGGTGCCTCTTTTTTCTTGTTGACTTGCCTAGGGAGATTAGAGTATCGGTCGA	2.44 log2 normalized intensity
ATGCCAGATGACCTTTGCCCTTGACTTTTTGCCTAGGGAGATTAGAGTATCGGTCGA	8.55 log2 normalized intensity
TTCAATTTTTTTGTTGTTATCCATTTAAAAGCCTAGGGAGATTAGAGTATCGGTCGA	1.04 log2 normalized intensity
CATGTTAATTTAAATAACAAGGATAGCGTCGCCTAGGGAGATTAGAGTATCGGTCGA	-0.878 log2 normalized intensity
CCATCCTACAGGGTATGAATTTAACCTTTGGCCTAGGGAGATTAGAGTATCGGTCGA	4.2 log2 normalized intensity
ATAGCAAAAGTGACCTTTGCTCCAGTTCCCGCCTAGGGAGATTAGAGTATCGGTCGA	7.8 log2 normalized intensity
GGTGTAAGCTCTGGAGTCCAAAGGTCAGCAGCCTAGGGAGATTAGAGTATCGGTCGA	8.34 log2 normalized intensity
CCTCGAGGCAACCTTTGACCTGGTACTATGGCCTAGGGAGATTAGAGTATCGGTCGA	6.02 log2 normalized intensity
ATACCCATTCACATGACCTTTGTCCGTTCCGCCTAGGGAGATTAGAGTATCGGTCGA	7.01 log2 normalized intensity
TTATCTCAGATGAGACTTTGGACTTTTGAAGCCTAGGGAGATTAGAGTATCGGTCGA	7.12 log2 normalized intensity
CTTTATCTAGATAAGTTTATTTACTTATGTGCCTAGGGAGATTAGAGTATCGGTCGA	1.49 log2 normalized intensity
GCCTTATTATCTGCTTTTATGACCTTTGACGCCTAGGGAGATTAGAGTATCGGTCGA	7.34 log2 normalized intensity
ACAAATGAGGGGACAAAGTTCGTGGAAAGTGCCTAGGGAGATTAGAGTATCGGTCGA	2.91 log2 normalized intensity
GCGTGAGCCACCGCGCCCCGCCCCCAGTGCGCCTAGGGAGATTAGAGTATCGGTCGA	5.65 log2 normalized intensity
CCACTCTTTTTTAGACTTTGACCTCCATATGCCTAGGGAGATTAGAGTATCGGTCGA	7.61 log2 normalized intensity
CATTGATAATTCAGTTTCATTGCACTTTGCGCCTAGGGAGATTAGAGTATCGGTCGA	4.01 log2 normalized intensity
TCTAAGACCCATCCCTCAGGGTCCATATCCGCCTAGGGAGATTAGAGTATCGGTCGA	2.84 log2 normalized intensity
TTTCCCCGTCCCAAGCTGAGGTCTGGTGTCGCCTAGGGAGATTAGAGTATCGGTCGA	2.59 log2 normalized intensity
CACTCAATGCAGCAGCATTGGACCCTCCCAGCCTAGGGAGATTAGAGTATCGGTCGA	5.46 log2 normalized intensity
AATCGACCTTTAGCACCGTAAGAGAGTATTGCCTAGGGAGATTAGAGTATCGGTCGA	3.82 log2 normalized intensity

Sequence	binding signal
GTCAAGTAGAGACCTGTCTTCCTGGTGACCGCCTAGGGAGATTAGAGTATCGGTCGA	2.19 log2 normalized intensity
CCATATCACATTTTAAGGTCTGGCATTCTTGCCTAGGGAGATTAGAGTATCGGTCGA	1.37 log2 normalized intensity
AAAGTCTTTCTCTTTCAAGATAACAAGGCAGCCTAGGGAGATTAGAGTATCGGTCGA	1.37 log2 normalized intensity
TTGACCTTTATACCTGTACGTTACTCTGTAGCCTAGGGAGATTAGAGTATCGGTCGA	3.65 log2 normalized intensity
AGACTTTTTTTTTCTTAATTGCCCTTTGCCGCCTAGGGAGATTAGAGTATCGGTCGA	4.26 log2 normalized intensity
AGAGTGAGCAGCACTTTTGGAGTTTGACCTGCCTAGGGAGATTAGAGTATCGGTCGA	7.73 log2 normalized intensity
AAGGCTTTGAAGTCTGGTGGCAAGTACCCTGCCTAGGGAGATTAGAGTATCGGTCGA	-0.842 log2 normalized intensity
TCAGGAGTGATGCCAGAAGATTAGTGATGGGCCTAGGGAGATTAGAGTATCGGTCGA	-0.625 log2 normalized intensity
ATATTTTCTTTGTGCTATTTTTGGCTTGGTGCCTAGGGAGATTAGAGTATCGGTCGA	2.13 log2 normalized intensity
TCCTCCAAAACCCAGTTCATAGGTCAATTCGCCTAGGGAGATTAGAGTATCGGTCGA	4.02 log2 normalized intensity
TCTATCTGTATTCTGAAGCCCTACAGCCCAGCCTAGGGAGATTAGAGTATCGGTCGA	-0.864 log2 normalized intensity
GCTTATGCATGGGAGATCTTCAGTAAGAGGGCCTAGGGAGATTAGAGTATCGGTCGA	-0.283 log2 normalized intensity
CTCCAGGGCACTGCCCTTTGGAACCTGCCCGCCTAGGGAGATTAGAGTATCGGTCGA	5.54 log2 normalized intensity
AGCATTTTTGTATGCATAAGGCCTTGGACCGCCTAGGGAGATTAGAGTATCGGTCGA	3.11 log2 normalized intensity
CCTTTGACCTTCGGCTTCCCCAGAGAAAGAGCCTAGGGAGATTAGAGTATCGGTCGA	3.03 log2 normalized intensity
CTCTTCAGAATGGCCTGCCCATCCCCCCAAGCCTAGGGAGATTAGAGTATCGGTCGA	5.18 log2 normalized intensity
TCTCTGGCTTGATCCCTGAACTTTGCTCCCGCCTAGGGAGATTAGAGTATCGGTCGA	7.97 log2 normalized intensity
GGACTTGGGACTTTCGAGTTAATGCTGGAGGCCTAGGGAGATTAGAGTATCGGTCGA	2.54 log2 normalized intensity
AGCCTCTATGTCAGGCCATTTCACCTTTGCGCCTAGGGAGATTAGAGTATCGGTCGA	3.72 log2 normalized intensity
CATGAAGGTCTCCTTGACTTCAAAGGCATTGCCTAGGGAGATTAGAGTATCGGTCGA	0.693 log2 normalized intensity
GTGGCTACCTGTGCAGATATTTAACCTTTGGCCTAGGGAGATTAGAGTATCGGTCGA	4.11 log2 normalized intensity
TACCTGTGCAGATATTTAACCTTTGATCTGGCCTAGGGAGATTAGAGTATCGGTCGA	7.34 log2 normalized intensity

Sequence	binding signal
CTTTGAGAAAGCAAAGTCCCTGGGGACAGGGCCTAGGGAGATTAGAGTATCGGTCGA	-0.0595 log2 normalized intensity
GTGATGACCCCATACTTCAGCAATTTCTTAGCCTAGGGAGATTAGAGTATCGGTCGA	1.12 log2 normalized intensity
ATCTCTAAGCTACTGAAAATGACCTTTGTTGCCTAGGGAGATTAGAGTATCGGTCGA	6.11 log2 normalized intensity
CTTCTTTGCTTAAGCATAGCAAAAGTGACCGCCTAGGGAGATTAGAGTATCGGTCGA	2.7 log2 normalized intensity
GAACATGGACTTTGAACCTCTCTTCTTTTTGCCTAGGGAGATTAGAGTATCGGTCGA	7.25 log2 normalized intensity
TGTCTTCTGACCTTTGGCAATATCTCCCAGGCCTAGGGAGATTAGAGTATCGGTCGA	3.48 log2 normalized intensity
CACACACACACACACACCCCACACACCAAAGCCTAGGGAGATTAGAGTATCGGTCGA	3.12 log2 normalized intensity
GAAAATATTTCTCTGAACTTTGACCTATAGGCCTAGGGAGATTAGAGTATCGGTCGA	8.62 log2 normalized intensity
TACATTGAACTTTGAACACCTCTTCTTTCTGCCTAGGGAGATTAGAGTATCGGTCGA	4.75 log2 normalized intensity
TATAAAGGTCAACTGCCCTCTCAAATTACAGCCTAGGGAGATTAGAGTATCGGTCGA	1.51 log2 normalized intensity
TTTTCAACATATACTTTGAACTTGTTTTTTGCCTAGGGAGATTAGAGTATCGGTCGA	2.27 log2 normalized intensity
AAGGTCAGGATCTCAGCCGCGCGGCTTCAGGCCTAGGGAGATTAGAGTATCGGTCGA	-0.906 log2 normalized intensity
GGGTGAAAGGGACTCATCTCCAAACGAGACGCCTAGGGAGATTAGAGTATCGGTCGA	-0.986 log2 normalized intensity
GGAGATAACCCATCTGGGGAAAGTGCAAGGGCCTAGGGAGATTAGAGTATCGGTCGA	-0.913 log2 normalized intensity
TGAGACATTTTGTCTTTTCTCCCCTGACTAGCCTAGGGAGATTAGAGTATCGGTCGA	2.63 log2 normalized intensity
TTGTGAGTCCAAAGGTCAGCCGGGGAAGGTGCCTAGGGAGATTAGAGTATCGGTCGA	6.71 log2 normalized intensity
AGCACCTGAAGAATTTGGACTTTGCACTAAGCCTAGGGAGATTAGAGTATCGGTCGA	8.43 log2 normalized intensity
CTCTCAACTCAGTGAGGGCTATTGACAAAGGCCTAGGGAGATTAGAGTATCGGTCGA	-0.637 log2 normalized intensity
AGAAAACACAGAGATCTGATCAAAGGTCATGCCTAGGGAGATTAGAGTATCGGTCGA	5.9 log2 normalized intensity
GAACTCTGACCTTTGCCCCCAGCCTCTCACGCCTAGGGAGATTAGAGTATCGGTCGA	8.72 log2 normalized intensity
TTTGAAAGAAAGAGACCTTTACCCTGACCTGCCTAGGGAGATTAGAGTATCGGTCGA	3.55 log2 normalized intensity
CCTCAATGCTATCTCCCAGTTCTTTTGACCGCCTAGGGAGATTAGAGTATCGGTCGA	2.52 log2 normalized intensity

Sequence	binding signal
AAAGGTCATATCCAAAATATTTGCAGTGAGGCCTAGGGAGATTAGAGTATCGGTCGA	1.79 log2 normalized intensity
CTTTGTAGCACTTTGGACCTCCACTTTGGAGCCTAGGGAGATTAGAGTATCGGTCGA	3.1 log2 normalized intensity
ACAGCCTTTTGAGTTTCTACCATAGACCCTGCCTAGGGAGATTAGAGTATCGGTCGA	1.05 log2 normalized intensity
TGATCCAGGGCAAAGGTCATAATTTGATCCGCCTAGGGAGATTAGAGTATCGGTCGA	6.34 log2 normalized intensity
CCCATCGACCTTTGCTCCCGACTCTGAGGCGCCTAGGGAGATTAGAGTATCGGTCGA	5.07 log2 normalized intensity
AGGAATGAGACATGAATCCATCCCACCTCAGCCTAGGGAGATTAGAGTATCGGTCGA	-0.775 log2 normalized intensity
CTCCTCCCTCAGGGATCTTTGCACTTGATGGCCTAGGGAGATTAGAGTATCGGTCGA	1.32 log2 normalized intensity
CTTGACCTTTGATCCAGGCTCAGTGGGCGTGCCTAGGGAGATTAGAGTATCGGTCGA	4.91 log2 normalized intensity
ATCTCCAGATAAGACTTTGGACTTTGGACCGCCTAGGGAGATTAGAGTATCGGTCGA	11.6 log2 normalized intensity
GAGCTCAGTCACAGCAGTGGACTTTGACCTGCCTAGGGAGATTAGAGTATCGGTCGA	11.2 log2 normalized intensity
CTATTAGGTCTTTGAAGTTGTCTTATCACCGCCTAGGGAGATTAGAGTATCGGTCGA	1.34 log2 normalized intensity
TCTGCCTTTTATCTATTTGTCGCCTCTGACGCCTAGGGAGATTAGAGTATCGGTCGA	0.141 log2 normalized intensity
ATGGCCAGCCTTTGGACTTTGAACTGCAACGCCTAGGGAGATTAGAGTATCGGTCGA	9.66 log2 normalized intensity
ATTTGACAATTTACAGTGTTCAAAGGTAGCGCCTAGGGAGATTAGAGTATCGGTCGA	1.66 log2 normalized intensity
CCACTGCGACCTTTGCCCTCCCTAAATCCAGCCTAGGGAGATTAGAGTATCGGTCGA	6.95 log2 normalized intensity
TTTGGTGAGGCCCCAGTGTCAATTCTCATTGCCTAGGGAGATTAGAGTATCGGTCGA	1.82 log2 normalized intensity
AACAAAAAGGGCAAAGGTCAGCTCATTCCCGCCTAGGGAGATTAGAGTATCGGTCGA	6.63 log2 normalized intensity
ATGCCGGCGTGACCCCCACTGCCTGCCTGCGCCTAGGGAGATTAGAGTATCGGTCGA	3.81 log2 normalized intensity
GGCATGGGAAGCAGTGAGGGTGGGTTCAAAGCCTAGGGAGATTAGAGTATCGGTCGA	0.803 log2 normalized intensity
